Experimental data as given in PubChem BioAssay (Tox21).
Where “and” joins values, the source holds several entries; their conditions need not be identical. Equal entries are not always repeated. Results filed as inconclusive are left out. Where a call stands in place of a potency, no number is given. Some compounds were tested as several samples or in several runs, with calls that do not always agree. Calls of active or inactive are those of the source. The call rests on the fitted dose curve; in most records, active means well fitted cell-killing curve with a large enough effect in the repeat runs; inconclusive means weak or mixed curves, or effect the other way; inactive means flat fitted curve, though single readings scatter.
Potency means the concentration at half of the fitted maximal effect.

Experiment: qHTS RealTime-Glo MT Cell Viability Assay in HEK293 cells - 24 hour (AID 1224886); further: nearly all actives have a fitted effect of over 50% in size; on activity change, negative = cytotoxicity: top concentration of the series differs between compounds
Details: RealTime-Glo luminescence; series mostly up to 76.8 µM; activity change, negative = cytotoxicity: at the top concentration
Source text: National Center for Advancing Translational Sciences [NCATS]
NIH Chemical Genomics Center [NCGC]
U.S. Environmental Protection Agency [EPA]
National Institutes of Environmental Health Sciences [NIEHS]
National Toxicology Program [NTP]
U.S. Food and Drug Administration [FDA]
Measure of cell viability is critical in the cell-base assay. Analysis of cell viability is necessary for the characterization of cell responses to cytotoxic drugs and environmental stress. A RealTime-Glo MT Cell Viability Assay to monitor cell viability in real time of continues cell culture during 40 hours of compound treatment was used to screen Tox21 10K library compounds in Hek293 cells. The RealTime-Glo MT Cell Viability Assay is a nonlytic, homogeneous, bioluminescent method to measure cell viability in real time using a simple, plate-based method. The assay involves adding NanoLuc luciferase and a cell-permeant prosubstrate to cells in culture. Viable cells reduce the proprietary prosubstrate to generate a substrate for NanoLuc luciferase. This substrate diffuses from cells into the surrounding culture medium, where it is rapidly used by the NanoLuc Enzyme to produce a luminescent signal. The signal correlates with the number of viable cells, making the assay well suited for cytotoxicity studies.
Tox21 Assay Protocol Summary:
The mixture of Hek293 cell suspension and reagents were dispensed at 600cells/6 ul/well in 1536-well tissue culture treated black solid bottom plates using a Multidrop dispenser. After the assay plates were incubated at a 37 C/5% CO2 incubator for 5 hours, 23 nL of compounds dissolved in DMSO, positive and negative controls was transferred to the assay plate by a pintool work station. The plates were incubated at 37 C for 40 hours. The luminescence intensity were measured at 0h, 8h, 16h, 24h, 32h and 40h time points using ViewLux plate reader during compound treatment.
With `CNC(=O)Oc1cccc2c1OC(C)(C)O2` the Potency was “inactive”. With `Clc1nc(Cl)nc(Cl)n1` the Potency was “inactive”. With `COP(=O)(OC)OC` the Potency was “inactive”. With `CN(C)C(=O)Nc1ccc(Cl)cc1` the Potency was “inactive”. With `COP(=S)(OC)Oc1cc(Cl)c(Cl)cc1Cl` the Potency was “inactive”. For `Cc1c(COC(=O)[C@@H]2[C@H](/C=C(\Cl)C(F)(F)F)C2(C)C)cccc1-c1ccccc1`, the Potency was 21.4 µM (active). With `Nc1cccnc1` the Potency was “inactive”. For `N#CC(Br)Br`, the “activity change, negative = cytotoxicity” value was 4.7% (inactive). For `c1nc[nH]n1`, the Potency was “inactive”. With `CCCCCCCCCCCOC(=O)c1ccccc1C(=O)OCCCCCCCCCCC` the Potency was “inactive”. With `CC(C)(c1cc(Cl)c(O)c(Cl)c1)c1cc(Cl)c(O)c(Cl)c1` the Potency was “inactive”. For `O=C(CCl)c1ccccc1`, the Potency was “inactive and 49 µM (active)”. With `Oc1cc(Cl)c(Cl)cc1Cl` the Potency was “inactive”. With `CCCCOCCOP(=O)(OCCOCCCC)OCCOCCCC` the “activity change, negative = cytotoxicity” value was -14% (inactive). In the case of `CC(C)(OOC(C)(C)c1ccccc1)c1ccccc1`, the Potency was “inactive”. With `CCOc1cc(C=O)ccc1O` the Potency was “inactive”. With `C=C(C)C(=O)OCC1CO1` (stereo not given) the Potency was “inactive”. For `Oc1cc(Cl)ccc1Cl`, the Potency was “inactive”. With `c1ccc(NNc2ccccc2)cc1` the Potency was “inactive”. For `NNC(=S)NN`, the Potency was “inactive”. With `Nn1cnnc1` the Potency was “inactive”. In the case of `Cc1ccc2c(c1N)C(=O)c1ccccc1C2=O`, the Potency was 9.67 µM (active) and 7.76 µM (active). For `CCOCN(C(=O)CCl)c1c(C)cccc1CC`, the Potency was “inactive”. For `O=[N+]([O-])c1cccc2ccccc12`, the Potency was “inactive”. With `Nc1ccc(-c2ccc(N)c(N)c2)cc1N` the “activity change, negative = cytotoxicity” value was 15.4% (inactive). In the case of `Cc1ccc(OP(=O)(Oc2ccc(C)cc2)Oc2ccc(C)cc2)cc1`, the “activity change, negative = cytotoxicity” value was -21.1% (inactive). In the case of `CCC(C)c1cc([N+](=O)[O-])cc([N+](=O)[O-])c1O` (stereo not given), the “activity change, negative = cytotoxicity” value was 6.04% (inactive). With `CCCCCCCCOC(=O)c1ccccc1C(=O)OCCCCCCCC` the Potency was “inactive”. With `OCC(O)CO` the Potency was “inactive”. With `O=C(O)CC[N+](=O)[O-]` the Potency was “inactive”. With `Cc1cc(C)cc(C)c1` the Potency was “inactive”. With `CC(C)C(=O)OCC(C)(C)C(OC(=O)C(C)C)C(C)C` (stereo not given) the Potency was “inactive”. In the case of `S=C1NCCN1`, the Potency was “inactive”. For `CCCCCCCCC(=O)NCc1ccc(O)c(OC)c1`, the Potency was “inactive”. For `CCc1cccc(CC)c1N(COC)C(=O)CCl`, the Potency was “inactive”. In the case of `CCN(CC)C(=O)SCc1ccc(Cl)cc1`, the Potency was “inactive”. In the case of `c1ccc(P(c2ccccc2)c2ccccc2)cc1`, the “activity change, negative = cytotoxicity” value was -26.3% (inactive). In the case of `N#Cc1cc(Br)c(O)c(Br)c1`, the Potency was “inactive”. In the case of `Cc1cccc(N)c1N`, the “activity change, negative = cytotoxicity” value was 22.3% (inactive). In the case of `CCOP(=S)(OCC)O/N=C(\C#N)c1ccccc1`, the Potency was “inactive”.
